# M18AAP inhibitor = PfM18AAP inhibitors, malaria aminopeptidase, primary screen, biochemical, QFRET, recombinant enzyme; H-Glu-NHMec fluorogenic cleavage; inhibition, % at 7.35 µM; 290,000 tested, 1.2% active; AID 1822, 2009;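 active means inhibition above the campaign mean inhibition over all tested compounds plus 3 SD, cut at about 28% in these data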;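 further: 0% = plate median of test compound wells and 100% = 2 mM ZnCl2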
# SMARCA2 act = SMARCA2 (BRM) function activators, primary screen, cell-based, luminescence, high throughput; MG213 cells, MMTV-luciferase reporter, dexamethasone, overnight; activation, % at 9.1 µM; 370,000 tested, 1% active; AID 652017, 2013; in the data active means activation above about 7.8%;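 further: 0% = vehicle wells and 100% = reference activator wells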
# beta cell repl = inducers of MIN6 beta-cell proliferation, primary screen, ATP luminescence, uHTS | proliferation, % at 10 µM | 330,000 tested, 0.29% active | MIN6 cells proliferation, ATPlite luminescence, 48 h; cells starved in 0.2% serum; 100% = growth in 10% serum;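 active means compounds whose signal lies at least 3.5 SD above the mean of all wells on their plate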;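 further: 0% = DMSO-treated cells in low-serum medium and 100% = 10% serum control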
# Granule exo inh = LAMP-1 surface exposure blockers, TALL-104 cells – cell-based, flow cytometry, MLPCN library, primary screen; inhibition, % at 10 µM; TALL-104 LAMP-1 surface exposure; cells stimulated with thapsigargin and PMA; AID 651702, 2012; 360,000 tested, 0.66% active;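 active means inhibition above about 55%, limit read from the data; inconclusive means no clear call, values can overlap the other calls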
# ALR H2O2 inh = inhibitors of human ALR sulfhydryl oxidase, primary screen, biochemical, H2O2 detection, HRP-luminol luminescence, single point | AID 485317, 2010 | FAD-linked sulfhydryl oxidase ALR (Homo sapiens), P55789 | 290,000 tested, 3.8% active | purified ALR, DTT oxidation | inhibition, % (concentration not given with the values);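 active means mean replicate inhibition above about 79%, with every replicate also reaching it, limit read from the data; inconclusive means only one of the two criteria met; inactive means mean below limit and not every replicate reaching it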
# Target sequence (P55789 whole entry, looked up): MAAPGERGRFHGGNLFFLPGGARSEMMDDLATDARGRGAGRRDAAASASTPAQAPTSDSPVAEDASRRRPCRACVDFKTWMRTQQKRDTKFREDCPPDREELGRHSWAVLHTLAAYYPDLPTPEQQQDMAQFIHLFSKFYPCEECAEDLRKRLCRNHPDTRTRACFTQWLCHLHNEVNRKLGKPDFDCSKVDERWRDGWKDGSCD
# JMJD2C inh = inhibitors of GASC-1 histone demethylase, primary screen, biochemical, fluorescence, DELFIA europium | Lysine-specific demethylase 4C (Homo sapiens), Q9H3R0 | GST-JMJD2C(1-420) H3K9me3 demethylation | inhibition, % at 2.35 µM | 330,000 tested, 0.069% active;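 active means more than half of a compound's replicate wells show inhibition beyond 50%, single wells judged on their own value; inconclusive means some, but no more than half, of replicates pass 50% inhibition; inactive means no replicate passes 50% inhibition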;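 further: signal counts dimethyl H3K9 product captured on neutravidin plate; 0% = median of DMSO wells and 100% = 0.3 times that DMSO median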
# Target sequence (Q9H3R0 1-420 limits assumed): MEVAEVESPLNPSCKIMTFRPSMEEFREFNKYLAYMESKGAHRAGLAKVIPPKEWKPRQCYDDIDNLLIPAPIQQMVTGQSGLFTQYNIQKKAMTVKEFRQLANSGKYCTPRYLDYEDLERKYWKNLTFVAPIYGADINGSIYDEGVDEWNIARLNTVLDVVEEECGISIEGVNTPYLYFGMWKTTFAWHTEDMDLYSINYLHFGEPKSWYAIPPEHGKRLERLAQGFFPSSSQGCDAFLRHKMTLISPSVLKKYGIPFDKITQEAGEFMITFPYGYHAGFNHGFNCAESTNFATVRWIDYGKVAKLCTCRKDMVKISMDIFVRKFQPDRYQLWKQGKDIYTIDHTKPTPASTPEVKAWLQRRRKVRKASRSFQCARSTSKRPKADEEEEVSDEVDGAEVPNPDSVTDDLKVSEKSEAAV
# The depositor's hits bear a star; ? = inconclusive; / = no result given. This is a sample that favours compounds with a hit; in the whole collection about 5.4% have one here.
SMILES,M18AAP inhibitor,SMARCA2 act,beta cell repl,Granule exo inh,ALR H2O2 inh,JMJD2C inh
Cc1oc(-c2cccs2)nc1CS(=O)CC(=O)NCCCOC(C)C (configuration not stated),-4,4,-1,4,99*,7
COc1ccc(N2C(N)=C(C#N)C(c3cccnc3)C3=C2CC(C)(C)CC3=O)cc1 (configuration not stated),6,0,-2,0,1,-1
C#CCN1CC(N(C)CCCO)CS1(=O)=O (configuration not stated),/,-3,/,/,/,/
O=S(=O)(Nc1ccc(O)cc1)c1cccc2cccnc12,-27,-2,0,4,101*,12
CC(O)(c1cccc(F)c1)c1nc(-c2ccc3ccccc3c2)cs1 (configuration not stated),/,4,/,-4,/,/
CCOC(=O)[C@@]12CCC3=C1N(CCC3)C(=O)[C@H](CC(=O)NCCc1ccccc1OC)C2,/,-2,/,/,/,/
C=CCn1c(C(C)NC(=O)c2ccccc2)n[nH]c1=S (configuration not stated),9,-3,-3,-2,44,-2
CCOc1ccccc1NC(=S)N1CCN(c2ccc(O)cc2)CC1,30*,1,-4,-9,99*,5
CCOC(=O)CCSc1nc(C)c2cc(C)c(C)cc2n1,5,3,-1,4,4,1
COc1ccc(-c2nc(SC(CC(=O)NCc3ccccc3)c3ccc(OC)c(OC)c3)n[nH]2)cc1 (configuration not stated),-5,1,-3,1,95*,6
CC(C)(C)c1ccc(C(=O)NC(=S)NNC(=O)COc2ccccc2)cc1,6,1,-6,2,99*,39
O=C(C1CCCN(S(=O)(=O)c2ccc(F)cc2)C1)N1CCN(Cc2ccccc2)CC1 (configuration not stated),/,1,/,/,/,/
CCOc1ccc(S(=O)(=O)NCCC(=O)N2CCN(c3ncccn3)CC2)cc1,/,-2,-4,0,/,-4
C(=N\n1cnnc1)/c1ccc(N2CCOCC2)cc1,6,2,-2,0,-6,-1
CC(=O)Nc1ccc(NC(=O)CSc2nnc(C)c(=O)n2N)cc1,-9,-1,1,-3,98*,24
COC(=O)[C@]12C[C@H](CC(=O)NCc3cccc4ccccc34)C(=O)N(CCC3=CCCCC3)C1=C[C@H](COCc1ccccc1)O[C@@H]2C,/,-5,/,/,/,/
Cc1cccc(C(=O)N2CCCC(Nc3ccc(F)c(F)c3)C2)n1 (configuration not stated),11,-2,-1,0,45,-3
Oc1c(Br)cc(Br)c(/C=N/n2c(-c3ccccc3)n[nH]c2=S)c1Br,7,3,-4,0,85*,8
Cc1cccc(N2CCN(C(=O)c3ccccn3)CC2C)c1 (configuration not stated),-13,-4,-1,-1,67,-33
COc1ccc(CNC(=O)c2c(N)[nH]c(C(=O)c3ccccc3)c2-c2ccc3ccccc3c2)cc1OC,/,-1,/,/,/,/
Cc1nnsc1C(=O)NNc1ccc(Cl)cc1,2,-2,-1,0,-16,2
Nc1ccn([C@@H]2O[C@H](C(=O)NCC(=O)N3CCOCC3)[C@@H](O)[C@H]2O)c(=O)n1,/,2,/,/,/,/
Cc1ccc(S(=O)(=O)N(C)Cc2ccc(C(=O)N/N=C3\CCCC(=O)C3)cc2)cc1,12,-3,0,-1,?,0
CCOc1ccc(-c2cc3nc(C4CCN(C(=O)OC(C)(C)C)CC4)c(C(=O)O)cn3n2)cc1,-2,-1,2,1,98*,24
COc1ccc(C(=O)CSc2nnc(-c3ccco3)c(-c3ccco3)n2)cc1,19,-3,/,-5,/,22
SMILES,M18AAP inhibitor,SMARCA2 act,beta cell repl,Granule exo inh,ALR H2O2 inh,JMJD2C inh
CCCCCC(=O)N/N=C/c1cc(Br)c(O)c(OC)c1,1,-4,3,0,99*,1
COc1cccc(-c2nc(CS(=O)(=O)CC(=O)N3CCN(C4CCCCC4)CC3)c(C)o2)c1,-2,0,4,1,99*,-6
COc1ccc(NC(=O)c2cc([N+](=O)[O-])ccc2N2CCCC2)cc1,-5,-1,-3,-2,-2,0
NS(=O)(=O)c1ccc(NC(=O)CSc2ncnc3ccccc23)cc1,-16,-2,1,-4,-4,-1
CS/C(=C\[N+](=O)[O-])Nc1ccc(F)cc1,1,-1,0,1,20,9
CN1C(=O)c2ccccc2NC(=O)[C@]12O[C@@H]2c1cccc(O)c1,/,0,-4,6,99*,-33
Cc1cccc(NC(=O)CNC(=O)[C@@H](Cc2ccccc2)NC(=O)[C@H]2O[C@@H](n3ccc(N)nc3=O)[C@H](O)[C@@H]2O)c1C,/,-2,/,/,/,/
CN(C)c1ccc(NC(=S)OC2CCC23CCC(c2ccccc2)CC3)cc1 (configuration not stated),/,-5,/,/,/,/
CN(C)/N=C/c1ccc(/C=N/NC(N)=S)o1,16,2,-2,-2,99*,1
O=[N+]([O-])c1ccc(-c2cn3nc(-c4ccccc4)c(-c4ccccc4)nc3n2)cc1,30*,2,0,4,-6,8
CCCCNC(=O)C[C@@H]1C(=O)N2CCCC3=C2[C@@]1(C(=O)OC)CCCC3,/,-1,/,/,/,/
CCCCNC(=O)c1onc(CSc2ccc(C)c(C)c2)c1C(=O)O,2,2,-1,0,98*,4
C#CCSc1nnc(-c2cccc3ccccc23)o1,3,-1,1,-4,97*,2
CCN(CC)C(=O)CC[C@@H]1CC[C@]2(CCCN(C(=O)c3ccco3)C2)O1,/,-2,/,/,/,/
Nn1c(SCC(=O)Nc2ccc(F)cc2)nnc1C1CCCCC1,1,-3,0,-1,0,-1
CCN(CC)CCNC(=O)CS(=O)Cc1nc(-c2ccc(C)cc2)oc1C (configuration not stated),4,0,2,-3,99*,-2
CCCCCCOc1ccc(N2C(=O)CC(SCCN)C2=O)cc1 (configuration not stated),-4,1,0,2,-4,4
COc1ccc(S[C@]2(C(=O)N3CCN(c4ncccn4)CC3)CC(=O)N(S(=O)(=O)c3ccc(F)cc3)[C@@H]2c2ccc(OC)cc2)cc1,/,-1,/,/,/,/
C#CCN(C[C@H]1[C@H](OC(=O)Nc2cccs2)[C@H](OC(=O)Nc2cccs2)CN(C(=O)OC(C)C)N1C(=O)OC(C)C)S(=O)(=O)c1ccc(C)cc1,/,-5,/,/,/,/
COc1cccc(C(=O)Nc2nnc(S(=O)(=O)N(C)Cc3ccc(F)cc3)s2)c1,-7,1,-5,23,84*,-24
Cc1nc(C)c(-c2csc(N)n2)s1,4,-2,-2,-3,91*,0
CCOC(=O)c1ccc(S(=O)(=O)N2CC(=O)Nc3ccccc32)cc1,0,-2,-6,0,99*,5
O=C(CCN1CCCCO1)N1CCCC(N2CCN(c3ccc(F)cc3)CC2)C1 (configuration not stated),13,4,-3,-13,97*,14
O=S(=O)(Nc1nc2ccccc2nc1NCC1CCCO1)c1cccc(Cl)c1 (configuration not stated),-9,-3,0,-2,87*,3
COc1cccc(/C=N/NC(=O)CNC(=O)c2cccnc2)c1O,11,-4,0,14,92*,-5
